According to PubChem BioAssay (Tox21):
“And” between values parts separate entries of the source, which are not always exact repeats. Equal entries are not always repeated. Records with an inconclusive call do not appear. The source made the active and inactive calls. Unless noted, calls follow the shape of the dose curve; as a rule, active = well fitted curve in the direction sought with a large enough effect in the repeat runs; inconclusive = weak or mixed curves; inactive = no such curve, though single readings can be large; an effect the other way counts as inactive or inconclusive. Residues, ends and D or L forms follow the SMILES beside them.

Key:
[1] = qHTS assay for small molecules that induce genotoxicity in human embryonic kidney cells expressing luciferase-tagged ATAD5 - cell viability (AID 651634; calls by dose curve; also: nearly all actives have a fitted effect of over 25% in size; also: potency is read from the fitted curve at half-maximal effect)
Method in brief: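 Quantitative high-throughput format. HEK293T cells expressing ATAD5 fused to luciferase were plated at 2,000 cells/well and treated 15.5 hr with compound versus DMSO. Viability was determined by fluorescent live-cell protease substrate, 30 min at 37C.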

[2] = qHTS assay for small molecule disruptors of the mitochondrial membrane potential - cell viability (AID 720634; calls by dose curve;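 also: human HepG2 liver cancer cells; series mostly up to about 83 µM; nearly all actives have a fitted effect of over 20% in size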)
Method in brief: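 Same-well counter-screen: following the MMP dye addition, CellTiter-Glo was added to 1 hr compound-treated HepG2 cells and luminescence read after 30 min at room temperature.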

[3] = qHTS assay to test for compound auto fluorescence at 590 nm (red) in HepG2 cells (AID 720674)
Method in brief: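 HepG2 cells, 2,000 per well in MEM with 10% FBS, attached overnight at 37 C, then got 23 nL compound or DMSO. After 1 hr at 37 C, 5% CO2, red fluorescence was read at 540/590 nm against Rose Bengal sodium as reference.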

[4] = qHTS assay to test for compound auto fluorescence at 535 nm (green) in HepG2 cells (AID 720675)
[5] = qHTS assay to test for compound auto fluorescence at 460 nm (blue) in HEK293 cells (AID 720678)
Method in brief: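 HEK293, 2,000 cells/well, 10% dialyzed FBS; attach 4-5 hr 37C; pin compound or DMSO; o/n 37C/5% CO2; fluorescence 405/460 nm; triamterene-equivalent units.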

[6] = qHTS assay to test for compound auto fluorescence at 590 nm (red) in HEK293 cells (AID 720679)
Method in brief: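 Intensity at 540nm excitation and 590nm emission is reported as Rose Bengal sodium-equivalent autofluorescence. Measurements followed overnight exposure (37C, 5% CO2) of HEK293 cells, 2,000 per well, to 23 nL compound.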

[7] = qHTS assay for small molecules that induce genotoxicity in human embryonic kidney cells expressing luciferase-tagged ATAD5 (AID 651632); also: nearly all actives have a fitted effect of over 15% in size
Method in brief: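 Test compounds were delivered by pin tool onto HEK293T reporter cells (2,000/well) expressing ATAD5 fused to luciferase. After 16 hr at 37C, 5% CO2, Amplite was added for 30 min at room temperature and luminescence was measured.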

[8] = qHTS assay for small molecule agonists of the p53 signaling pathway - cell viability (AID 651633; calls by dose curve;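 also: p53RE-bla HCT reporter cells with a stable beta-lactamase p53 reporter; series mostly up to about 83 µM; nearly all actives have a fitted effect of over 30% in size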)
Method in brief: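 p53RE-bla cells were treated with compound for 16 hours at 37 C. Cytotoxicity was then measured as CellTiter-Glo luminescence after 30 min at room temperature.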

[9] = qHTS assay for small molecule disruptors of the mitochondrial membrane potential (AID 720635); also: potency is read from the fitted curve at half-maximal effect
Method in brief: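 HepG2 cells exposed to compound 1 hr at 37C, then Mito-MPS dye 30 min. Ratio read of aggregate (540/590 nm) versus monomer (490/535 nm) fluorescence.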

Measured: Potency

O=S(=O)(O)NC1CCCCC1
not listed: [7] | [8] | [9]
inactive: all other assays above

Cc1ccccc1C(OCCN(C)C)c1ccccc1 (stereo not drawn)
not listed: [9]
inactive: all other assays above

O=C(O)c1cc(N=Nc2ccc(S(=O)(=O)Nc3ccccn3)cc2)ccc1O
active: [1] 23.7 µM and 27.4 µM and 48.6 µM
inactive: all other assays above

O=C(O)c1[nH]n(-c2ccc(S(=O)(=O)O)cc2)c(=O)c1N=Nc1ccc(S(=O)(=O)O)cc1
active: [1] 30.7 µM and 57.1 µM
inactive: all other assays above

O=C(C1CCCCC1)N1CC(=O)N2CCc3ccccc3C2C1 (stereo not drawn)
not listed: [7] | [8]
inactive: all other assays above

CNC[C@H](O)c1cccc(O)c1
not listed: [7]
inactive: all other assays above

Cc1ccc(S(=O)(=O)NC(=O)NN2CCCCCC2)cc1
inactive: all assays above

O=NO
not listed: [7]
inactive: all other assays above

Cc1cc(=O)[nH]c(=S)[nH]1
inactive: all assays above

Cn1c(=O)c2[nH]cnc2n(C)c1=O
not listed: [1] | [7] | [9]
inactive: all other assays above

OCCc1ccccc1
not listed: [7]
inactive: all other assays above

O=C1NC(=O)c2ccccc21
not listed: [7]
inactive: all other assays above

COc1c2occc2cc2ccc(=O)oc12
not listed: [1] | [7] | [9]
inactive: all other assays above

COC(=O)[C@H](Cc1ccccc1)NC(=O)[C@@H](N)CC(=O)O (H-Asp-Phe-OMe)
inactive: all assays above

Nc1ccc(S(=O)(=O)c2ccc(N)cc2)cc1
inactive: all assays above

C[C@]12C=CC(=O)C=C1CC[C@@H]1[C@@H]2[C@@H](O)C[C@@]2(C)[C@H]1CC[C@]2(O)C(=O)CO
not listed: [9]
inactive: all other assays above

O=C(O)c1cccnc1
not listed: [7] | [8]
inactive: all other assays above

CCCC(CCC)C(=O)O
not listed: [8]
inactive: all other assays above

NS(=O)(=O)c1cc(C(=O)O)c(NCc2ccco2)cc1Cl
not listed: [8] | [9]
inactive: all other assays above

O=C(O)CCCCC(=O)O
inactive: [8] | [3] | [4] | [5] | [6]

CC1(C)[C@@H]2CC[C@@]1(C)C(=O)C2
inactive: all assays above

C/C=C/c1ccc(OC)cc1
not listed: [7] | [9]
inactive: all other assays above

CCC1(c2ccccc2)C(=O)NCNC1=O
not listed: [1] | [7]
inactive: all other assays above

Cn1cc[nH]c1=S
not listed: [8]
inactive: all other assays above

O=C1CN(/N=C/c2ccc([N+](=O)[O-])o2)C(=O)N1
active: [9] 21.1 µM and 21.6 µM and 21.7 µM
not listed: [1]
inactive: all other assays above

c1ccc2[nH]ccc2c1
inactive: all assays above

N=C(N)c1ccc(OCCCCCOc2ccc(C(=N)N)cc2)cc1
not listed: [9]
inactive: all other assays above

CCCCC1C(=O)N(c2ccccc2)N(c2ccccc2)C1=O
not listed: [2] | [9]
inactive: all other assays above

O=C(O)c1cccc([N+](=O)[O-])c1
inactive: all assays above

CC(=O)OCC(COC(C)=O)OC(C)=O
inactive: all assays above

Cc1ccc(C)c(OCCCC(C)(C)C(=O)O)c1
not listed: [8]
inactive: all other assays above

O=C(c1ccccc1)C(O)c1ccccc1 (stereo not drawn)
not listed: [2] | [9]
inactive: all other assays above

CCCCCCCCCCCCCCCC(=O)O
inactive: all assays above

O=C(c1ccccc1)c1ccccc1
not listed: [1] | [7] | [9]
inactive: all other assays above

CCCC(O)C(CC)CO (stereo not drawn)
inactive: all assays above

O=C(O)CS
inactive: all assays above
